The source of these data is PubChem BioAssay (NCI).

This is part of a sample that, as a whole, favours compounds with a hit. Of some 79,000 tested, about 15% had one in any assay. Unmarked numbers belong to inactive results. The source made the active and inactive calls. Cut-off read from the data, not from the text of the source: active = growth inhibition above about 70%; inactive = the rest.

Test [1] in a line: NCI Yeast Anticancer Drug Screen. Data for the rad50 strain (AID 155).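 Note: 0% = growth of vehicle-only cultures of the same strain.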 As to conditions: S. cerevisiae rad50 strain growth inhibition; at 50.0 µM; stronger effect = higher value. In short, it runs like this: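 Growth of the mutant yeast was measured after compound exposure and referenced to vehicle-treated cultures.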
Test [2] is described as follows: NCI Yeast Anticancer Drug Screen. Data for the mec2-1 strain (AID 157). As to conditions: S. cerevisiae mec2-1 strain, at 50.0 µM, stronger effect = higher value. In short, it runs like this:
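Test agents were screened against the mec2-1 yeast strain, with defined DNA repair or cell cycle alteration. Growth was scored as inhibition against vehicle-only controls.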

Test [3] is described as follows: NCI Yeast Anticancer Drug Screen. Data for the sgs1 mgt1 strain (AID 161).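 Note: 0% = growth of cultures given vehicle only.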 As to conditions: S. cerevisiae sgs1 mgt1 strain, at 50.0 µM, stronger effect = higher value. The method in brief: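 Read-out: growth inhibition vs vehicle controls. Cells: mutant yeast strain deficient in DNA damage repair.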
The nature of test [4]: NCI Yeast Anticancer Drug Screen. Data for the cln2 rad14 strain (AID 165).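 Note: 0% = growth equal to vehicle treated cultures.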 As to conditions: S. cerevisiae cln2 rad14 strain, at 50.0 µM, stronger effect = higher value. The method in brief: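 Growth of compound-exposed yeast (cln2 rad14 genotype) measured and expressed as inhibition relative to vehicle.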
The nature of test [5]: NCI Yeast Anticancer Drug Screen. Data for the bub3 strain (AID 167). As to conditions: S. cerevisiae bub3 mutant strain, at 50.0 µM, stronger effect = higher value. The method in brief:
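Whole-cell yeast assay. The mutant strain was incubated with compounds, and growth inhibition was determined by comparison with vehicle-treated cells.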

Test [6] in a line: NCI Yeast Anticancer Drug Screen. Data for the mlh1 rad18 strain (AID 175). To be noted: S. cerevisiae mlh1 rad18 strain growth inhibition; at 50.0 µM; stronger effect = higher value. The method in brief:
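In this whole-cell yeast screen, a strain with altered DNA damage repair is challenged with compound, and its growth is measured against matched vehicle-treated controls.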

With `C/C(CCN(C)C)=N\OC(=O)c1ccccc1`, the growth inhibition was -12.2% in test [1]; -25.9% in test [2]; -33.2% in test [3]; -6.65% in test [4]; -6.95% in test [5]; -26.9% in test [6].
As for `CC(=O)C1=C(O)C(CSCc2ccccc2)NC1=O` (stereo unspecified), the growth inhibition in test [1] was 10.8%; in test [2], 0.65%; in test [3] it was 5.95%; in test [4] it was -2.9%; in test [5], 15.1%; in test [6] it was 15.2%.
As for `O=c1[nH]cc(NCCc2ccccc2)c(=O)[nH]1`, the growth inhibition in test [1] was 0.75%; in test [2], -4%; in test [3], -17.4%; in test [4], -50.9%; in test [5], 7.4%; in test [6] it was 1.6%.
For the compound `[O-][n+]1ccccc1Cl`, the growth inhibition was 8.05% in test [1]; 9.9% in test [2]; 10.2% in test [3]; -14.4% in test [4]; 6.85% in test [5]; 16.4% in test [6].
For the compound `Nc1nc(-c2ccccc2)nc2nc[nH]c12`, the growth inhibition in test [1] was 8.75%; in test [2], -3.9%; in test [3], -20.3%; in test [4], -2.2%; in test [5], 0.85%; in test [6] it was 5.85%.
Take `O=C1CSC(c2ccccc2C(F)(F)F)N1c1nncs1` (stereo unspecified): the growth inhibition is 18.4% in test [1]; 1% in test [2]; 11.6% in test [3]; -46% in test [4]; -39.2% in test [5]; 9.8% in test [6].
In the case of `NC(N)=Nc1ccccc1OC1OC(CO)C(O)C(O)C1O` (stereo unspecified), the growth inhibition is -12.4% in test [1]; 16.1% in test [2]; 2.55% in test [3]; -50.5% in test [4]; -7% in test [5]; -2.25% in test [6].
With `CCCCNCCOC(=O)c1ccc(N)cc1`, the growth inhibition in test [1] is 2.9%; in test [2] it was 2%; in test [3], 1.9%; in test [4], 16.4%; in test [5] it was 10.1%; in test [6], 12.1%.
`COC(=O)C1OC2(CCCC3CC32)O[C@H]1C(=O)OC` (stereo partly specified): the growth inhibition in test [1] was -8.35%; in test [2], -10.2%; in test [3], -20.6%; in test [4] it was -13.2%; in test [5], -13.8%; in test [6] it was 6.35%.
On to `O=C1NC2(CCCC2)C(=O)NC12CCCC2`, for which the growth inhibition in test [1] is -21.1%; in test [2], -22.1%; in test [3], -1.45%; in test [4] it was -13.2%; in test [5] it was -26.2%; in test [6], 1.35%.
As for `NC(=O)/C(=C\c1ccncc1)c1cccc2ccccc12`, the growth inhibition is -0.55% in test [1]; -5.1% in test [2]; -41.1% in test [3]; -3.35% in test [4]; -44% in test [5]; -7.05% in test [6].
On to `CCOC(=O)c1c(-c2ccccc2)csc1NC(=O)CN1CCCCC1`, for which the growth inhibition in test [1] is 28.6%; in test [2] it was 8.8%; in test [3], 14.7%; in test [4] it was 6.55%; in test [5], 17.9%; in test [6], 24.7%.
As to `c1ccc2cc(SSc3ccc4ccccc4c3)ccc2c1`, the growth inhibition is -30.1% in test [1]; -23.8% in test [2]; -15.9% in test [3]; 0.1% in test [4]; -17.2% in test [5]; -4.85% in test [6].
Consider `Nc1c(Br)c(Cl)c(Br)c2c1-c1ccc(Cl)cc1C2`, for which the growth inhibition in test [1] was -13.1%; in test [2] it was -4.8%; in test [3], -1.4%; in test [4], -19.9%; in test [5], 7.15%; in test [6] it was 5.05%.
As for `O=S(=O)(N=N/C=C1\C=CC=CN1O)c1cccs1`, the growth inhibition was -12.1% in test [1]; 6.3% in test [2]; -8.25% in test [3]; -1.15% in test [4]; -26.4% in test [5]; -21.1% in test [6].
`CCC(C)CN1C(=O)NC(C)(Cc2ccccc2)C1=O` (stereo unspecified): the growth inhibition is 18.6% in test [1]; 1.25% in test [2]; 1.15% in test [3]; 16.8% in test [4]; 7.85% in test [5]; 4.25% in test [6].
On to `COC(=O)CC1C2(C)C3=C(C)C(c4ccoc4)CC3OC2C2OC(=O)C3(C)C=CC(=O)C1(C)C23` (stereo unspecified), for which the growth inhibition in test [1] was 85% (active); in test [2], 84.2% (active); in test [3], 79.2% (active); in test [4] it was 81% (active); in test [5], 82% (active); in test [6], 90.3% (active).
On to `O=C1CN(c2ccccc2)C(=O)CN1/N=C/c1ccc(O)c(O)c1`, for which the growth inhibition in test [1] was -35.2%; in test [2], 8.75%; in test [3] it was -3.25%; in test [4] it was 12.7%; in test [5] it was -2.55%; in test [6], -11.2%.
Take `Cc1ccc(-n2nnc(-c3ccc(Cl)c(Cl)c3)n2)cc1`: the growth inhibition was -30.9% in test [1]; -40.8% in test [2]; -4.45% in test [3]; -12.1% in test [4]; -18.6% in test [5]; -31.5% in test [6].
For `CO/C(=N\N=C\c1ccc(OC)c(OC)c1)c1ccncc1`, the growth inhibition in test [1] was -21.6%; in test [2], -37.9%; in test [3] it was -12.9%; in test [4], -7.75%; in test [5], -28.6%; in test [6], -40%.
For the compound `CC1CCC(C(C)C)N(C)CC1` (stereo unspecified), the growth inhibition in test [1] was -17.2%; in test [2], -22.6%; in test [3], -6%; in test [4], 3.75%; in test [5], -8.15%; in test [6] it was -2.2%.
